About 79,000 compounds went through this panel and 15% of them were active in at least one assay; those are over-represented in the sample as a whole. Calls of active or inactive are those of the source. Rule as the data show it: active = growth inhibition above about 70%; inactive = the rest.

The assay is described as follows: NCI Yeast Anticancer Drug Screen. Data for the mgt1 strain (AID 153). Conditions: S. cerevisiae mgt1 mutant growth inhibition, hits give high values. As for the experimental part:
Growth inhibition of yeast strains with defined genetic alterations is measured as a screen for potential anti-cancer activity. Selected strains with alterations in DNA damage repair or cell cycle control were exposed to compounds and growth inhibition was measured relative to vehicle treated controls. The strain used in this assay is mgt1

Take `Cc1nc(-[n+]2nc(-c3ccncc3)nn2-c2ccccc2)sc1C`: the growth inhibition by setting is: (at 1.2 µM) -4% (inactive); (at 3.7 µM) -5% (inactive); (at 11.0 µM) 8% (inactive); (at 33.0 µM) 54% (inactive); (at 100.0 µM) 78% (active).
For the compound `COC1C=COC2(C)Oc3c(C)c(O)c4c(c3C2=O)/C(=N/C2CCC(O)OC2C)C=C(NC(=O)/C(C)=C\C(=O)C2CC2C(O)C(C)C(O)C(C)C(OC(C)=O)C1C)C4=O` (stereo not given), the growth inhibition (at 1.2 µM) was 0% (inactive); the growth inhibition (at 3.7 µM) is -4% (inactive); the growth inhibition (at 11.0 µM) was -1% (inactive); the growth inhibition (at 33.0 µM) was 29% (inactive); the growth inhibition (at 100.0 µM) was 80% (active).
On to `CCCCCCCCNC(=O)C1=C(C)NC(C)=C(C(=O)NCCCCCCCC)C1`, for which the growth inhibition (at 1.2 µM) is 0% (inactive); the growth inhibition (at 3.7 µM) is 0% (inactive); the growth inhibition (at 11.0 µM) was 1% (inactive); the growth inhibition (at 33.0 µM) is -13% (inactive); the growth inhibition (at 100.0 µM) is 4% (inactive).
For the compound `COc1ccc(N=C2C(=O)Nc3ccc(Br)cc32)cc1`, the growth inhibition is 8% (inactive) (at 1.2 µM); -24% (inactive) (at 3.7 µM); -5% (inactive) (at 11.0 µM); 2% (inactive) (at 33.0 µM); 1% (inactive) (at 100.0 µM).
For `Cc1ccc(S(=O)(=O)Oc2cc(Cl)c(Cl)cc2Cl)cc1`, the growth inhibition (at 1.2 µM) was 0% (inactive); the growth inhibition (at 3.7 µM) is -2% (inactive); the growth inhibition (at 11.0 µM) is -6% (inactive); the growth inhibition (at 33.0 µM) was -9% (inactive); the growth inhibition (at 100.0 µM) is -8% (inactive).
`CN(C)Cc1cc(N=Nc2ccc(Cl)cc2)cc(CN(C)C)c1O`: the growth inhibition runs as follows: (at 1.2 µM) 13% (inactive); (at 3.7 µM) 12% (inactive); (at 11.0 µM) 13% (inactive); (at 33.0 µM) 26% (inactive); (at 100.0 µM) 13% (inactive).
On to `CCCS(=O)(=O)Nc1ccc(Nc2c3ccccc3nc3ccccc23)c(OC)c1`, for which the growth inhibition is, setting by setting: (at 1.2 µM) -21% (inactive); (at 3.7 µM) -64% (inactive); (at 11.0 µM) -52% (inactive); (at 33.0 µM) -10% (inactive); (at 100.0 µM) 73% (active).
`Cc1ccc(S/N=C\c2ccccc2O)cc1`: the growth inhibition reads like this: (at 1.2 µM) 2% (inactive); (at 3.7 µM) -1% (inactive); (at 11.0 µM) 1% (inactive); (at 33.0 µM) 7% (inactive); (at 100.0 µM) -1% (inactive).

(Values after PubChem BioAssay (NCI).)
